Assay results taken from PubChem BioAssay AID1476 (National Center for Advancing Translational Sciences (NCATS), 2009).
Out of some 200,000 compounds screened, about 4,500 (2.2%) were called active. Inconclusive results (about 12%) are left out. Only a selection was taken, and actives are over-represented in it overall. Unmarked numbers belong to inactive results. Calls follow the shape of the dose curve; as a rule, active = well fitted inhibition curve with a large enough effect; inconclusive = small, poorly fitted or top-dose-only effect, or effect the other way; inactive = flat fitted curve, though single readings scatter.

Each compound was assayed against Cruzipain (Trypanosoma cruzi) (UniProt P25779) (assay: qHTS Assay for Promiscuous and Specific Inhibitors of Cruzain (without detergent)). Conditions: purified cruzain, Z-FR-AMC fluorescence, no detergent.
Cruzipain (Trypanosoma cruzi), sequence (P25779 123-467 limits assumed): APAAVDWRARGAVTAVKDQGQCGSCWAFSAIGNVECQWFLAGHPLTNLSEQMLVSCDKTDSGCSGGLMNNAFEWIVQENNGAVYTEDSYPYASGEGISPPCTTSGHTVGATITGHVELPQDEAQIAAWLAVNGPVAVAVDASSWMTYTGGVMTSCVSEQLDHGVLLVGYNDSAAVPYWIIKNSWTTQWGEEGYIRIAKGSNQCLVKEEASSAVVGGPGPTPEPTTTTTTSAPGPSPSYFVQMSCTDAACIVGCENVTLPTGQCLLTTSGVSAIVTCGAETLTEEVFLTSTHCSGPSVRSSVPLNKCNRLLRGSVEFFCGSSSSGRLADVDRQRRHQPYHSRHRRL
Summary of the method: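 Detergent-free condition (0.00005% Triton X-100) in acetate buffer pH 5.5 with DTT. 1.5 nM enzyme and compound were pre-mixed 15 min, then 2 uM Z-FR-AMC substrate added; reaction progress from fluorescence change between first and third reads (60 s).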
Also: nearly all actives have a fitted effect of over 40% in size.
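For max response, negative = inhibition in this document: plate controls were enzyme without inhibitor for no effect and buffer without enzyme for full effect.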
Potency is read from the fitted curve at half-maximal effect.

| SMILES | max response, negative = inhibition [%] | Potency |
| --- | --- | --- |
| Cc1cccc(NC(=O)c2sc(-c3ccccc3)nc2-c2ccc([N+](=O)[O-])cc2)c1 | – | 20 µM (active) |
| C=CCN1C(=O)C(O)(CC(=O)c2ccc(Cl)cc2)c2ccccc21 (stereo not given) | – | 12.6 µM (active) |
| CCOC(=O)c1ccc(NC(=O)CC2C(=O)N(c3cccc(OC)c3)C(=O)N2C2CCCCC2)cc1 (stereo not given) | -1.66 | – |
| COc1cc(NC(=S)NCCSc2ccc(C)cc2)cc(OC)c1 | – | 0.251 µM (active) |
| CC(NC(=S)Nc1ccc(S(N)(=O)=O)cc1)c1ccc2c(c1)OCO2 (stereo not given) | -22.3 | – |
| Cc1ccc(CN2CCCn3nc(C(=O)NCc4ccccc4Cl)cc3C2=O)cc1 | 12.6 | – |
| COc1cc(OC)c(/C=N/NC(=O)c2ccc([N+](=O)[O-])cc2)cc1Br | -5.61 | – |
| COc1ccc(CNC(=O)Cn2nnc(-c3ccccc3F)n2)cc1 | -5.04 | – |
| COc1ccc(C2=NS(=O)(=O)N(C)C(C(=O)NC(C)c3ccccc3)=C2)cc1 (stereo not given) | -27.6 | – |
| CCC(=O)N1CCc2cc(Br)cc(S(=O)(=O)NCc3ccc(Cl)cc3)c21 | 5.32 | – |
| N#Cc1ccccc1Cn1cnc2nc3c(cc2c1=O)CCCC3 | 2.69 | – |
| COc1cc(-c2nnn(CC(=O)NCc3ccccc3)n2)cc(OC)c1OC | 25.6 | – |
| C=CCn1c(C)cc(C(=O)CN2C(=O)c3ccccc3C2=O)c1C | 4.29 | – |
| CCOC(=O)c1ccc2c(c1)N(Cc1cccc(OC)c1)C(=O)c1ccccc1S2(=O)=O | -13.7 | – |
| CCC(=O)N1CCc2cc(Br)cc(S(=O)(=O)Nc3ccc(C)cc3C)c21 | -1.34 | – |
| CCOc1ccc(N(CC)S(=O)(=O)N2CCCC(C(=O)Nc3ccc(C(C)=O)cc3)C2)cc1 (stereo not given) | -0.766 | – |
| COc1ccc(N2CC(C(=O)NCCS(=O)(=O)N3CCN(c4ccccc4)CC3)CC2=O)cc1 (stereo not given) | 3.76 | – |
| CCC(=O)N1CCc2cc(CNS(=O)(=O)c3ccc(Br)s3)ccc21 | -2.98 | – |
| CCc1ccc(S(=O)(=O)n2ccnc2)cc1 | 3.23 | – |
| O=C(NCc1ccccn1)c1ccc2nc(-c3ccco3)c(-c3ccco3)nc2c1 | – | 25.1 µM (active) |
| O=C(NCc1ccc(Cl)cc1)c1ccc2c(c1)nnn2C1CCCC1 | -10.2 | – |
| CCOC(=O)N1CCN(C(=O)c2cc3c(ccc4ccccc43)oc2=O)CC1 | -18.3 | – |
| CCOc1ccccc1Nc1nnc(SCc2ccc(C(=O)OC)o2)s1 | 2.33 | – |
| COc1cccc(CNC(=O)c2ccc3c(c2)N(Cc2ccc(C(F)(F)F)cc2)C(=O)c2ccccc2S3)c1OC | – | 10 µM (active) |
| C=CCNC(=O)/C(=C\c1cccc([N+](=O)[O-])c1)NC(=O)c1ccccc1 | 10.7 | – |
